Experimental data taken from PubChem BioAssay AID1159580 (chemical genetic matrix, 2015).
Out of some 5,500 compounds screened, about 2,000 (36%) were called active. Inconclusive results (about 18%) are left out. Rule as the data show it: active = normalized growth mostly below about 0.91 (no sharp cut-off); inconclusive = no clear call, values can overlap the other calls; inactive = mostly above about 0.92. Some of the results follow.

Assay: chemical genetic growth profiling, strain panel (AID 1159580);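 also: tested at 20 µM; growth read once vehicle control cultures reached saturation at 30 °C; 1 = growth at the plate median or of vehicle wells; lower values mean less growth of the strain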
Conditions: S. cerevisiae deletion strains, growth OD

Measured: normalized growth

CC(=O)O[C@@H]1C[C@@]2(C)C(CC[C@@H]2C(C)=O)C2CCC3=CC(=O)CC[C@]3(C)C21 (stereo not given in full)
inactive: locus YAL021C, strain ccr4, hits give low values 0.996 | locus YAL026C, strain drs2, hits give low values 1.03 | locus YAL030W, strain snc1, hits give low values 1.01 | locus YBL061C, strain skt5, hits give low values 1.01 | locus YBR009C, strain hhf1, hits give low values 1.06 | locus YBR023C, strain chs3, hits give low values 1 | locus YBR171W, strain sec66, hits give low values 0.964 | locus YBR231C, strain swc5, hits give low values 1.02 | locus YBR279W, strain paf1, hits give low values 1 | locus YCL011C, strain gbp2, hits give low values 1.02 | locus YCL016C, strain dcc1, hits give low values 1.02 | locus YCL061C, strain MRC1, hits give low values 1.01 | locus YCL069W, strain vba3, hits give low values 1.02 | locus YCR088W, strain abp1, hits give low values 1.02 | locus YDL005C, strain med2, hits give low values 1.01 | locus YDL040C, strain nat1, hits give low values 1.01 | locus YDR001C, strain nth1, hits give low values 0.997 | locus YDR069C, strain doa4, hits give low values 1.02 | locus YDR137W, strain rgp1, hits give low values 0.974 | locus YDR159W, strain sac3, hits give low values 1.02 | locus YDR195W, strain ref2 1.06 | locus YDR297W, strain sur2, hits give low values 1.01 | locus YDR334W, strain swr1, hits give low values 1.03 | locus YDR335W, strain msn5, hits give low values 1 | locus YDR392W, strain spt3, hits give low values 0.863 | locus YEL003W, strain gim4, hits give low values 1.02 | locus YEL037C, strain rad23, hits give low values 1.01 | locus YEL061C, strain CIN8 (second series), hits give low values 1.02 | locus YER015W, strain faa2, hits give low values 1.01 | locus YER016W, strain bim1, hits give low values 1.02 | locus YER111C, strain swi4, hits give low values 1.01 | locus YER155C, strain BEM2 (second series), hits give low values 1.04 | locus YFR010W, strain ubp6, hits give low values 1.02 | locus YGL167C, strain pmr1, hits give low values 1.02 | locus YGL173C, strain kem1, hits give low values 1.03 | locus YGL227W, strain vid30, hits give low values 1.01 | locus YGL240W, strain doc1, hits give low values 1.04 | locus YGL253W, strain hxk2, hits give low values 1 | locus YHR013C, strain ard1, hits give low values 0.974 | locus YHR027C, strain rpn1, hits give low values 1.01 | locus YHR030C, strain SLT2, hits give low values 0.967 | locus YHR079C, strain IRE1, hits give low values 0.985 | locus YHR142W, strain chs7, hits give low values 0.947 | locus YJL092W, strain hpr5, hits give low values 1.01 | locus YJL095W, strain BCK1 (second series), hits give low values 1.02 | locus YJL095W, strain BCK1, hits give low values 0.997 | locus YJL115W, strain asf1, hits give low values 1.01 | locus YJL129C, strain trk1, hits give low values 0.95 | locus YJL154C, strain vps35, hits give low values 1.01 | locus YJL164C, strain tpk1, hits give low values 0.985 | locus YJL166W, strain qcr8, hits give low values 1.01 | locus YJL187C, strain SWE1, hits give low values 1.01 | locus YJR066W, strain TOR1, hits give low values 0.953 | locus YKL160W, strain elf1, hits give low values 0.965 | locus YKR026C, strain gcn3, hits give low values 1.01 | locus YKR091W, strain srl3, hits give low values 1.01 | locus YLL001W, strain dnm1, hits give low values 1.02 | locus YLL026W, hits give low values 1.02 | locus YLL041C, strain sdh2, hits give low values 1 | locus YLR027C, strain aat2, hits give low values 0.998 | locus YLR113W, strain HOG1, hits give low values 1.02 | locus YLR221C, strain rsa3, hits give low values 0.969 | locus YLR258W, strain gsy2, hits give low values 1.04 | locus YLR262C, strain YPT6 (second series), hits give low values 0.964 | locus YLR320W, strain mms22, hits give low values 0.97 | locus YLR342W, strain FKS1, hits give low values 1.02 | locus YLR357W, strain rsc2, hits give low values 1.03 | locus YLR370C, strain arc18, hits give low values 1 | locus YLR384C, strain iki3, hits give low values 1.01 | locus YML120C, strain ndi1, hits give low values 0.981 | locus YMR058W, strain fet3, hits give low values 1.01 | locus YMR125W, strain sto1, hits give low values 1.02 | locus YMR129W, hits give low values 1.01 | locus YMR205C, strain PFK2, hits give low values 1.05 | locus YMR231W, strain pep5, hits give low values 1.02 | locus YNL071W, strain lat1, hits give low values 0.97 | locus YNL183C, strain NPR1, hits give low values 0.984 | locus YNL209W, strain ssb2, hits give low values 1 | locus YNL248C, strain rpa49, hits give low values 0.953 | locus YNL322C, strain KRE1 (second series), hits give low values 1.01 | locus YNR049C, strain mso1, hits give low values 1.01 | locus YOR001W, strain rrp6, hits give low values 0.947 | locus YOR070C, strain gyp1, hits give low values 1.01 | locus YOR080W, strain dia2, hits give low values 1.01 | locus YOR083W, strain WHI5, hits give low values 0.953 | locus YOR106W, strain vam3, hits give low values 0.974 | locus YOR231W, strain MKK1, hits give low values 0.979 | locus YOR265W, strain rbl2, hits give low values 1 | locus YOR270C, strain vph1, hits give low values 0.999 | locus YOR290C, strain snf2, hits give low values 0.98 | locus YPL051W, strain arl3, hits give low values 0.976 | locus YPL078C, strain atp4, hits give low values 0.97 | locus YPL106C, strain sse1, hits give low values 1.03 | locus YPL240C, strain hsp82, hits give low values 0.984 | locus YPL256C, strain CLN2, hits give low values 0.973
